In the library only some 1.7% were active in any assay of this set; here they are far more common.
CCHF vOTU inh-1: CCHFV vOTU protease inhibition; Pep-AMC fluorescence; inhibition, % at 11.5 µM; actives 0.55% (n = 370,000); AID 651958
RecA intein inh: blocks M. tuberculosis RecA intein splicing | P9WHJ3 | cell-free RecA intein splicing, fluorescence | inhibition, % (no concentration beside the values) | actives 0.75% (n = 290,000) | AID 2221; in the data active means inhibition above about 30%
Target sequence (P9WHJ3 whole entry, looked up): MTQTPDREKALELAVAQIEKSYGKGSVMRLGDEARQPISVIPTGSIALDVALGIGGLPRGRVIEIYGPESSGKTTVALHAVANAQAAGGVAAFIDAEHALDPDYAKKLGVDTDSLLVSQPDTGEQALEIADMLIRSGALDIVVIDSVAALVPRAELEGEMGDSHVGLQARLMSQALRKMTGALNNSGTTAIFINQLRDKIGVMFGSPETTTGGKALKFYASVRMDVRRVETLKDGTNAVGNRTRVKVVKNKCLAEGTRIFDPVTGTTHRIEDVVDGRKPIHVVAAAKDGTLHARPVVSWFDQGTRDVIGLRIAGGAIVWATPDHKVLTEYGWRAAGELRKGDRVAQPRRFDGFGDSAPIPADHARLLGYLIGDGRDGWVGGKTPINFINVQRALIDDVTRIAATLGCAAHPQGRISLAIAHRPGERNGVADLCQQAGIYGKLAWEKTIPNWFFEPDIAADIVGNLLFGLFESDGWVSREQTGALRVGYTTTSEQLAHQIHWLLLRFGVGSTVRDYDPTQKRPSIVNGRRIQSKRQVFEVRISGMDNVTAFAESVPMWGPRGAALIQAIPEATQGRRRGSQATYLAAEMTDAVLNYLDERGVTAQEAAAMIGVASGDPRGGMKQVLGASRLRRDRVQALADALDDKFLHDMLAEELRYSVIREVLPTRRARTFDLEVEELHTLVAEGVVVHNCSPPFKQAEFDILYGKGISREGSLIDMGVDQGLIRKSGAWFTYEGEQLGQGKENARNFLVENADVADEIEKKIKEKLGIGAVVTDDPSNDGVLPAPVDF
Mtb bLac sens: beta-lactam sensitization of Mtb H37Rv; M. tuberculosis H37Rv growth with meropenem, percent inhibition; inhibition, % at 25 µM; actives 0.27% (n = 330,000); AID 434955; call rule not given here;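 further: growth measured after seven days incubation then overnight dye step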
PfHsp40 yeast: restores yeast growth despite PfHsp40 toxicity; S. cerevisiae expressing PfHsp40, growth rescue, ATP luminescence; growth rescue, % at 12.5 µM; AID 504582; actives 0.68% (n = 340,000); in the data active means growth rescue above about 28%, passing the limit was not always enough;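 further: yeast W303a lacking pdr1 and pdr3 grown in galactose medium; growth measured after three days at 30 °C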
Mtb hypoxia inh: inhibitors of hypoxia-regulated fluorescent reporter in Mycobacterium tuberculosis; fluorescence inhibition, % (test concentration not listed); actives 0.1% (n = 300,000); M. tuberculosis hypoxia-regulated fluorescent reporter, fluorescence; AID 1159583; in the data active means fluorescence inhibition mostly above about 23%, no sharp cut-off; inactive means mostly below about 17%
CCHF vOTU inh-2: confirmation of CCHF virus vOTU protease inhibitors; inhibition, % at 11.5 µM; Recombinant CCHFV vOTU, Pep-AMC fluorescence; shares compounds with CCHF vOTU inh-1; actives 17% (n = 1,900); AID 686976
Each line names hits and unclear results; the compound was inactive in the other large screens (follow-up assays come after a bar, where shown). Unless noted, no stated cut-off is given here; in the data, active means inhibition above about 30%; inactive means the rest.

CC1(C)CC(=O)C(N=Nc2ccc(Br)cc2)=C(O)C1	none (no result: PfHsp40 yeast)
CCCCCCCCN1C(=O)[C@H](CC(=O)NCc2ccccc2)C[C@@]2(C(=O)OCC)CCCC=C12	CCHF vOTU inh-1 32.6 (no result: RecA intein inh, Mtb bLac sens, PfHsp40 yeast, Mtb hypoxia inh) | CCHF vOTU inh-2 inactive
COc1cc(C(=O)Nc2cc3c4c(c2)CC(=O)N4CCC3)cc(OC)c1OC	CCHF vOTU inh-1 33.8 | CCHF vOTU inh-2 inactive
CC(C)(C)OC(=O)[C@H](Cc1ccccc1)NC(=O)c1[nH]cnc1C(=O)Nc1ccc(Cl)cc1	CCHF vOTU inh-1 30.7 (no result: Mtb hypoxia inh) | CCHF vOTU inh-2 inactive
O=C(c1ccc2c(c1)OCO2)[C@@H]1[C@@H]2C(=O)N(C3CCCCC3)C(=O)[C@@H]2C2c3ccccc3C=CN21 (stereo partly specified)	none (no result: Mtb bLac sens)
COC(=O)C1=C(c2ccc(-c3ccccc3)c(F)c2)CC2CCC1N2C(=O)NCCCOC(C)C (stereo unspecified)	none (no result: CCHF vOTU inh-1, RecA intein inh, Mtb bLac sens, PfHsp40 yeast)
CC1CC(=NNC(=S)NCc2ccccc2)CC(C)(C)C1 (stereo unspecified)	none (no result: CCHF vOTU inh-1, RecA intein inh, Mtb bLac sens, PfHsp40 yeast)
CC(=O)C1=C(C)OC(N)=C(C#N)C1c1cccnc1 (stereo unspecified)	none
O=C(NN=Cc1ccc[nH]1)c1cc(-c2cccs2)nc2ccccc12	none (no result: CCHF vOTU inh-1, RecA intein inh, Mtb bLac sens, PfHsp40 yeast)
NC(=NOC(=O)Nc1ccc(Cl)cc1)c1ncc(C(F)(F)F)cc1Cl	none (no result: CCHF vOTU inh-1, RecA intein inh, Mtb bLac sens, PfHsp40 yeast)
CC(C)(C)OC[C@H](NC(=O)c1[nH]cnc1C(=O)Nc1ccccc1F)C(=O)OC(C)(C)C	CCHF vOTU inh-1 35.4 (no result: RecA intein inh, Mtb bLac sens, PfHsp40 yeast, Mtb hypoxia inh) | CCHF vOTU inh-2 inactive
O=C1NN=C(c2ccccc2)C1Cc1ccccc1 (stereo unspecified)	none (no result: RecA intein inh, Mtb bLac sens, Mtb hypoxia inh)
Oc1cc(NCc2ccc(F)cc2)cc2cccnc12	none (no result: RecA intein inh)
CC(C)C[C@H](NC(=O)c1[nH]cnc1C(=O)N[C@@H](C)C(=O)OCc1ccccc1)C(=O)OC(C)(C)C	CCHF vOTU inh-1 30.3 (no result: Mtb hypoxia inh) | CCHF vOTU inh-2 inactive
Oc1c(CN2CCCCC2)ccc2cccnc12	CCHF vOTU inh-1 31.4, PfHsp40 yeast 46.7 (no result: RecA intein inh, Mtb bLac sens) | CCHF vOTU inh-2 inactive
COc1ccc(C2CC=C(C(=O)O)C(c3cccc(Cl)c3)N2S(=O)(=O)c2ccc(Cl)cc2)cc1 (stereo unspecified)	none (no result: CCHF vOTU inh-1, RecA intein inh, Mtb bLac sens, PfHsp40 yeast)
Cc1cccc(Nc2nc(N)c([N+](=O)[O-])c(N3CCCC(C)C3)n2)c1 (stereo unspecified)	CCHF vOTU inh-1 31, PfHsp40 yeast 166 | CCHF vOTU inh-2 inactive
Cc1ccc(-c2ccc(/C=C3\SC(N4CCOCC4)=NC3=O)o2)cc1	none (no result: Mtb hypoxia inh)
CCCCOc1ccc(/C=C(\C(=O)O)c2ccc(S(=O)(=O)N3CCCC3)s2)cc1	none (no result: RecA intein inh)
O=C(CSc1ccc(Br)c2cccc(Cl)c12)Nc1ccc(S(=O)(=O)Nc2nccs2)cc1	CCHF vOTU inh-1 36 | CCHF vOTU inh-2 inactive
Cc1nc2c(C(=O)NCCC(C)C)c[nH]n2c(=O)c1Cc1ccccc1F	CCHF vOTU inh-1 41 | CCHF vOTU inh-2 inactive
Cc1ccc(S(=O)(=O)Nc2ccc3cc([N+](=O)[O-])ccc3c2[N+](=O)[O-])cc1	CCHF vOTU inh-1 31, PfHsp40 yeast 352 (no result: RecA intein inh, Mtb bLac sens) | CCHF vOTU inh-2 inactive
CCCCn1c(N)c(N(CC(C)C)C(=O)c2cc3c(s2)CCCCC3)c(=O)[nH]c1=O	none
Cn1ncc(Cl)c1C(=O)NN=Cc1ccccn1	none (no result: CCHF vOTU inh-1, RecA intein inh, Mtb bLac sens, PfHsp40 yeast)
CCOC(=O)C1=C(C)NC(SCC(N)=O)=C(C#N)C1c1cccs1 (stereo unspecified)	none
CCOc1cc(C2C3=C(CCCC3=O)NC3=C2C(=O)CCC3)cc(Cl)c1O	none
COc1ccc(N=NC2=C(O)CC(C)(C)CC2=O)cc1	CCHF vOTU inh-1 31.7 (no result: Mtb hypoxia inh) | CCHF vOTU inh-2 inactive
CCOC(=O)c1c(C)oc2c1cc(NS(=O)(=O)c1ccc(C(=O)O)cc1)c1ccccc12	CCHF vOTU inh-1 45.1 | CCHF vOTU inh-2 inactive
c1ccc2cc(CCOC3CCCCO3)ncc2c1 (stereo unspecified)	none (no result: CCHF vOTU inh-1, RecA intein inh, Mtb bLac sens, PfHsp40 yeast)
COC(=O)C1=C(c2ccc(OC(F)(F)F)cc2)C[C@@H]2CC[C@H]1N2C(=O)NCCOc1ccccc1	CCHF vOTU inh-1 30.5 (no result: RecA intein inh, Mtb hypoxia inh) | CCHF vOTU inh-2 inactive
C#CCNC(=O)C[C@@H]1C[C@@]2(C(=O)OCC)CCCC=C2N(CCCCCCCC)C1=O	CCHF vOTU inh-1 30.8 (no result: RecA intein inh, Mtb bLac sens, PfHsp40 yeast, Mtb hypoxia inh) | CCHF vOTU inh-2 inactive
CCc1ccc(N2C(=O)C(Cl)=C(N3CCCCCC3)C2=O)cc1	none
COc1ccc2oc(=O)c(C(C)=NNc3nc(-c4cc(C)ccc4C)cs3)cc2c1	none (no result: CCHF vOTU inh-1, RecA intein inh, Mtb bLac sens, PfHsp40 yeast)
COc1cc(/C=C(\C(=O)O)c2ccc(S(=O)(=O)N3CCCC3)s2)ccc1OCCC(C)C	CCHF vOTU inh-1 31.9 (no result: RecA intein inh, Mtb bLac sens) | CCHF vOTU inh-2 inactive
O=C(NCc1ccccc1)c1nc2c(nnn2Cc2cccc(Cl)c2)c(=O)[nH]1	CCHF vOTU inh-1 44.6 | CCHF vOTU inh-2 inactive

Assay outcomes from PubChem BioAssay.
